Compounds without any hit were thinned out: in the full panel of roughly 83,000, 20% have a hit.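 Method: cells in 96-well plates; compound added at one concentration; 48 h incubation; percent growth measured; values under 10 scored active.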 Values without a mark were called inactive. The source made the active and inactive calls.

The test system of the experiment is SW-620 colon. The experiment in a line: NCI-60 one-dose screen, 48 h (100 = growth as untreated, 0 = no growth, -100 = all killed). The following applies: 10 µM.
Regarding `O=C(/C=C/Nc1ccc(F)cc1F)c1ccc2c(c1)Nc1ccccc1S2`, the growth is 55.1%.
Under `C=C1CC[C@H](C(=C)C)[C@H]2C=C(C)C(=O)C3=C(C(=O)[C@@](C)(O)C3)[C@H]12` stands -53.3% (active); under `CN(CCO)c1oc(-c2ccccc2)nc1[P+](c1ccccc1)(c1ccccc1)c1ccccc1`, 11.5%; under `O=C(CNc1nc(-c2ccccc2)cs1)Nc1ccc([N+](=O)[O-])cc1Cl`, 23.2%.
Then `COc1ccc(CCN2C(=O)/C(=C/c3csc(C#N)n3)SC2=S)cc1OC`, with -20.5% (active); and `Cc1ccc([N+](=O)[O-])c(C(=O)Nc2ccc(-c3ccc4c(c3)NC(=O)/C4=C\c3ccc[nH]3)cc2)c1`, with -51.2% (active).
Regarding `COc1ccc(-c2nc(S(=O)(=O)c3ccccc3)c(S(C)(=O)=O)o2)cc1`, the growth was -25.3% (active).
Under `Cc1ccc(-c2ccc(SCC(=O)Nc3ccc(Cl)c(C(F)(F)F)c3)nn2)cc1` stands 24.2%; under `Cc1ccn2c(C(=O)c3ccc(Br)cc3)cc(-c3cc(-c4ccc(N(C)C)cc4)c(C#N)c(N)n3)c2c1`, 41.5%; under `O=c1[nH]c2ccccc2cc1CSc1ccc(Nc2nccc(-c3ccc(Cl)cc3)n2)cc1`, 2.67% (active).
Turning to `CC1(C)CC[C@]2(C(=O)Nc3ccccc3)CC[C@]3(C)C(=CC[C@@H]4[C@@]5(C)CC[C@H](N)C(C)(C)[C@@H]5CC[C@]43C)[C@H]2C1`, the growth is 8.55% (active).
In the case of `Cc1ccc(NC(=O)NCn2c(=O)[nH]c3ccccc3c2=O)cc1`, the growth was 78.5%.
For the molecule `COc1cc(/C=C/C(=O)c2cc(OC)c(OC)c(OC)c2)ccc1Oc1nc(Nc2ccc(F)cc2)nc(N(C)C)n1`, the growth is 1.14% (active).
With `Cn1cc(/C=N/Nc2ccnc3cc(Cl)ccc23)c2ccccc21`, the growth was -62.8% (active).
Then `N#Cc1ccc(-c2nn(-c3ccc(C(=O)O)cc3)cc2CNc2cc(Cl)cc(C(F)(F)F)c2)cc1`, with 21.2%.
As to `O=C1NC(=NC23CC4CC(CC(C4)C2)C3)N/C1=C\c1ccc2ncccc2n1`, the growth is 2.73% (active).
With `COc1ccc(/C=C/C(=O)c2ccc(NC(=O)CN3C(=O)NC(C)(c4ccccc4)C3=O)cc2)cc1` (configuration not stated), the growth was 88.8%.
Consider `O=C(c1ccc(Cl)cc1)C1[C@H](c2ccccc2Br)[C@@H](c2ccccc2)NC12C(=O)Nc1ccc(Cl)cc12` (some centres not stated), for which the growth was 8.7% (active).
Then `O=C1CCC(N2Cc3cc(NC(=O)COc4ccccc4)ccc3C2=O)C(=O)N1` (configuration not stated), with 55.2%.
Under `CC1(c2ccccc2)NC(=O)N(CC(=O)Nc2ccc(C(=O)/C=C/c3ccc(Cl)cc3)cc2)C1=O` (configuration not stated) stands -58.9% (active).
Turning to `C#CCNC(=O)CCC(=O)OC[C@]12CC[C@@H](C(=C)C)[C@@H]1C1CC[C@@H]3[C@@]4(C)CCCNC(C)(C)[C@@H]4CC[C@@]3(C)[C@]1(C)CC2` (some centres not stated), the growth was -92.3% (active).
Then `CCCn1c(=O)c2[nH]c(-c3ccc(OCc4nc5ccc(F)cc5[nH]4)cc3)nc2n(CCC)c1=O`, with 17.1%.
For the molecule `COC[C@@H](CC(C)C)N=C1NC(=O)/C(=C/c2ccc3ncsc3c2)N1`, the growth was 5.92% (active).
For the molecule `COc1ccc(C=CC(=O)c2ccc(-n3c(C)nc4c(cnn4-c4ccccc4)c3=O)cc2)cc1`, the growth is 75.1%.
Consider `O=C(c1ccc(Cl)cc1)C1[C@H](c2ccccc2Br)[C@@H](c2ccccc2)NC12C(=O)Nc1ccc(Br)cc12` (some centres not stated), for which the growth was 7.29% (active).
As to `O=C(Nc1cccc(C(F)(F)F)c1)c1cncc(C#Cc2cnc3ccc(N4CCOCC4)nn23)c1`, the growth is 2.23% (active).
On to `N#Cc1c(-c2ccc(F)cc2)nc(SCc2ccc([N+](=O)[O-])cc2)nc1N1CCOCC1`, for which the growth was 80.5%.
Take `NS(=O)(=O)c1ccc(NC(=O)CSc2ccc(-c3ccc(Cl)cc3)nn2)c(Br)c1`: the growth is 82.8%.
Under `CC(=O)NCC1=C(C)C=C2C(=O)[C@](C)(O)C3(CC3)C(C)=C21` stands 70.1%.
Under `CC(=O)Nc1nc(-c2ccc(N3CCN(C)CC3)c(NS(=O)(=O)c3cccc4c(N(C)C)cccc34)c2)cs1` stands 70.9%.
Under `O=C(CSc1nnc(-c2ccc3nc(-c4ccc(Cl)cc4)[nH]c3c2)o1)Nc1ccc(Br)cc1` stands -20.9% (active).
For the molecule `COc1cc2c3c(n(CCCNCCO)c(=O)c2cc1OC)-c1nc2c(cc1C3=O)OCO2`, the growth was 20.2%.
Take `Cc1ccc(NCC(=O)Nn2c(COc3ccccc3)nc3ccccc3c2=O)cc1`: the growth was 95.1%.
Then `O=C(c1ccccc1)n1ccc(-c2cc3cc(Br)ccc3oc2=O)n1`, with 45.8%; and `Cc1ccc(CSc2nc(Cl)c(C#N)c(-c3ccc(F)cc3)n2)cc1`, with 62.8%.
Consider `COc1cc(/C=C/C(=O)c2ccc(F)cc2)ccc1Oc1nc(Nc2ccc(F)cc2)nc(N(C)C)n1`, for which the growth is 2.33% (active).
`COc1cc2oc(-c3cccc(C(=O)Nc4ccc(Cl)cc4)c3)cc(=O)c2c(OCCNC(=O)CNC(=O)OC(C)(C)C)c1OC`: the growth is 110%.
